From PubChem BioAssay AID2685 (National Center for Advancing Translational Sciences (NCATS), 2010) come the findings set out here.

Out of some 320,000 compounds screened, about 2,100 (0.66%) were called active. Another 53% or so got no clear call; they are omitted. This is one part of a sample in which actives are shown more often than they occur. Calls come from the whole dose curve; as a rule, active = well fitted inhibition curve with a large enough effect in the signal ratio, with a control signal flat (not every such curve was filed as active); inconclusive = small, poorly fitted or top-dose-only effect, or effect the other way, or a change in a side signal; inactive = flat fitted curve, though single readings scatter; the % refers to the signal ratio.
Potency is the fitted concentration of half-maximal effect.

The nature of this test: qHTS Assay for Lipid Storage Modulators in Drosophila S3 Cells.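 For cell number change: cells counted by Cell Tracker Red CMTPX staining in the red channel.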 For lipid storage change, negative = inhibition: % is set by controls: 0 for no effect and ±100 for the full control effect. The note with it: BODIPY lipid droplet fluorescence, 18-24 h, cells fed with added oleic acid; cell number change: measured here: cell count max response; series mostly up to 46.1 µM; lipid storage change, negative = inhibition: at the top concentration. The method in brief: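 Laser-scanning cytometry quantifies lipid droplet accumulation (500–530 nm total intensity; droplet/cell object ratio) in oleic acid-fed (400 uM added) Drosophila S3 cells treated with a concentration series. 20 uM Triacsin C defined 100% inhibition.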
(In general: In qHTS, concentration-response curves come from the screen itself.)
Take `CC(C)CN(C(=O)C1CCCC1)C1CCS(=O)(=O)C1` (configuration not stated): the outcome was inactive and the cell number change is -27.9%.
On to `COc1ccc(/C=N/NC(=O)Cn2nc([N+](=O)[O-])cc2C)c(OC)c1OC`, for which the “lipid storage change, negative = inhibition” value is -1.52% (inactive) and the cell number change turned out to be 15.6%.
Take `CC(C)c1ccc2c(c1)C1Cc3ccccc3C1N2` (configuration not stated): the Potency was 9.2 µM (active).
On to `COc1ccc(C2CC3(CC(C)(C)NC(=S)N3)Oc3cc(O)cc(C)c32)cc1` (configuration not stated), for which the “lipid storage change, negative = inhibition” value was 22% (inactive) and the cell number change is -1.84%.
The like results for `COc1cc(CN2CCN(C(c3ccccc3)c3ccccc3)CC2)cc(OC)c1OC` were, in that order, 21.4% (inactive) and 6.8%.
Take `COc1ccc(CCNC(=O)CCCOc2cccc(C)c2C)cc1OC`: the Potency was 6.51 µM (active) and the cell number change is -23.6%.
On to `O=C(CSc1nc2ccccc2s1)Nc1ccc(Cl)c(C(=O)O)c1`, for which the “lipid storage change, negative = inhibition” value was 2.06% (inactive) and the cell number change is 18.4%.
The like results for `Clc1ccc(-c2nnc(Sc3nc4ccccc4o3)c3ccccc23)cc1` were, in that order, 4.25% (inactive) and -12.5%.
As for `Cc1ccccc1NC(=O)c1ccccn1`, the “lipid storage change, negative = inhibition” value was 2.23% (inactive).
Consider `O=C(NC1(N2CCOCC2)CC1)c1ccc(Cl)cc1`, for which the “lipid storage change, negative = inhibition” value is 6.65% (inactive) and the cell number change stood at 10.5%.
Turning to `Cn1c(SCC(=O)NCc2ccco2)nnc1-c1ccccc1`, the molecule was called inactive and the cell number change is -3.55%.
Consider `O=C(Nc1ccc(Cl)c(S(=O)(=O)N2CCCCC2)c1)c1ccco1`, for which the Potency was 0.291 µM (active) and the cell number change is 11.9%.
`COc1ccc(-n2c(C)cc(/C=C3\SC(=S)N(Cc4ccco4)C3=O)c2C)cc1`: the “lipid storage change, negative = inhibition” value was -4.8% (inactive) and the cell number change was -10.6%.
In the case of `O=C(c1ccc([N+](=O)[O-])o1)N1CCN(Cc2ccccc2)CC1`, the Potency was 25.9 µM (active) and the cell number change was -14.3%.
For the molecule `O=[N+]([O-])c1cc(S(=O)(=O)N2CCCCCC2)ccc1F`, the Potency was 14.6 µM (active) and the cell number change is -27.8%.
For `CCCCOc1ccc(C(=O)N=c2sccn2C)cc1OC`, the outcome was inactive and the cell number change is -1.16%.
In the case of `COc1ccc(N2CCN(C(=O)CN3C(=O)NC(C)(C4CC4)C3=O)CC2)cc1` (configuration not stated), the “lipid storage change, negative = inhibition” value is 8.91% (inactive) and the cell number change stood at -22.3%.
For the molecule `COc1ccc(/C=C/c2c(-c3ccc(OC)cc3)oc3cccnc23)cc1`, the molecule was classed as inactive and the cell number change was -16.2%.
For the molecule `CCCc1c(O)c2ccccc2[nH]c1=O`, the “lipid storage change, negative = inhibition” value was 17.1% (inactive) and the cell number change is 3.83%.
The like results for `CCN(CC)N=Nc1ccc(S(N)(=O)=O)cc1` were, in that order, 14.8% (inactive) and -10.8%.
Regarding `CCOC(=O)N1CCN(CC(O)COc2ccc3c(c2)CCC3)CC1` (configuration not stated), the “lipid storage change, negative = inhibition” value is 12.3% (inactive) and the cell number change is -3.83%.
The like results for `COC(=O)Cn1c(C(F)(F)F)nc2ccccc21` were, in that order, -1.69% (inactive) and -24.1%.
The like results for `COc1ccc(N2C(=O)[C@@H]3Cc4ccccc4CN3C2=O)cc1` were, in that order, 13.6% (inactive) and -10.6%.
As to `Nc1cnc(Br)cc1Br`, the “lipid storage change, negative = inhibition” value is 0.0052% (inactive) and the cell number change stood at -3.4%.
With `Cc1c(C(=O)N(CCC#N)c2ccccc2)sc2nc3n(c(=O)c12)CCCC3`, the “lipid storage change, negative = inhibition” value is -10.6% (inactive) and the cell number change was 7.46%.
The like results for `COc1ccc(N2CCN(C(=O)c3ccc4c(=O)n(CCc5ccc(OC)c(OC)c5)c(=O)[nH]c4c3)CC2)cc1` were, in that order, -2.58% (inactive) and -0.645%.
For `O=C(CN1CCN(c2ccccc2O)CC1)NC(c1ccccc1)c1ccccc1`, the “lipid storage change, negative = inhibition” value was 16.7% (inactive) and the cell number change was 6.07%.
For the molecule `CCOC(=O)CNc1c(-c2ccc(O)cc2)nc2ccccn12`, the “lipid storage change, negative = inhibition” value was 21.7% (inactive) and the cell number change is 4.87%.
As to `CCN(c1ccc(NC(=O)COC(=O)c2ccc(C)c(S(=O)(=O)N3CCOCC3)c2)cc1)C(C)C`, the Potency is 23.1 µM (active) and the cell number change was -6.95%.
`COc1ccc(NC(=O)Nc2ccc(OC)cc2)cc1`: the outcome was inactive and the cell number change is -101%.
On to `COc1ccc(-c2nnc(SCC(=O)O)n2Cc2ccccc2)cc1`, for which the “lipid storage change, negative = inhibition” value is -23% (inactive) and the cell number change is 16.6%.
The like results for `Cc1nn(C(C)C(=O)NC2C(=O)N3C(C(=O)O)=C(CSc4nnnn4C)CSC23)cc1Cl` (configuration not stated) were, in that order, 6.33% (inactive) and -1.98%.
The like results for `Cc1cc(C(=O)N2CCCC(C(=O)c3ccc4ccccc4c3)C2)nn1C` (configuration not stated) were, in that order, 1.31% (inactive) and 11.4%.
The like results for `Cc1oc(-c2ccoc2)nc1CN(Cc1ccccc1)CC1CC1` were, in that order, 0.435% (inactive) and 1.56%.
Turning to `O=C1Nc2cc(C(=O)N3CCc4ccccc4C3)ccc2S/C1=C\c1ccccc1`, the Potency is 0.651 µM (active) and the cell number change came out at 17.1%.
In the case of `COc1ccc(/C=N/NC(=O)c2cccc(NC(=O)c3ccccc3Cl)c2)cc1`, the molecule was classed as inactive and the cell number change is -0.417%.
For the molecule `COc1ccc(CCNC(=O)COc2nncc3ccccc23)cc1`, the result was inactive and the cell number change is -8.53%.
The like results for `O=c1oc(-c2ccccc2Br)nc2ccccc12` were, in that order, “inactive” and -5.52%.
As to `CC(C)C(NC(=O)COc1ccccc1)C(=O)O` (configuration not stated), the Potency is 32.6 µM (active) and the cell number change came out at -18.5%.
On to `COc1cnc(-c2ccccc2)nc1Oc1cccc(C)c1C`, for which the call was inactive and the cell number change was 7.32%.
For the molecule `Cc1ccnc(NC(=O)CCC(=O)N(CC(=O)NC(C)(C)C)c2ccc3c(c2)OCCO3)c1`, the “lipid storage change, negative = inhibition” value is -7.53% (inactive) and the cell number change was 5.82%.
The like results for `CN=C1S/C(=C\c2ccc(N3CCCC3)c(F)c2)C(=O)N1C` were, in that order, 4.4% [at 9.22 µM] (inactive) and 2.34%.
